# CatB mixtures = human cathepsin B inhibition by mixtures; P07858; Purified cathepsin B, AMC dipeptide fluorescence, compound mixtures; inhibition, %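 (ten-compound pools at 5 µM per compound and 50 µM total)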; 62,000 tested, 0.06% active; AID 488; in the data active means inhibition above about 22%, passing the limit was not always enough; inconclusive means no clear call, values can overlap the other calls;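 further: 0% = enzyme without compound and 100% = no enzyme blank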
# CatB block = inhibitors of human cathepsin B | purified cathepsin B, fluorogenic substrate, fluorescence | inhibition, %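 (tested at 10 µM)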 | 63,000 tested, 0.1% active | P07858 | AID 453; in the data active means inhibition above about 21%;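 further: 0% = enzyme with no compound and 100% = no enzyme blank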
# C1s inh = blocks human complement C1s protease activity; P09871; mean inhibition % of two 10-compound mixtures (hits give high values), % at 5 µM (by protocol); purified C1s, fluorogenic AMC substrate, pooled mixtures; 62,000 tested, 0.16% active;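 active means inhibition above 20% in each of the two 10-compound mixture wells holding the compound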;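 further: 0% = enzyme wells lacking compound mixture and 100% = no-enzyme blank wells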
# CatG inh = inhibitors of human cathepsin G | P08311 | purified enzyme, AMC-tetrapeptide fluorescence, pooled mixtures | inhibition, % at 5 µM (by protocol) | AID 581 | 62,000 tested, 0.2% active;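 active means inhibition above 20% in each of the two mixture wells holding the compound; inactive means inhibition of 20% or less in either well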;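 further: 0% = enzyme control without mixture and 100% = blank lacking enzyme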
# Target sequence (P08311 21-244 limits assumed): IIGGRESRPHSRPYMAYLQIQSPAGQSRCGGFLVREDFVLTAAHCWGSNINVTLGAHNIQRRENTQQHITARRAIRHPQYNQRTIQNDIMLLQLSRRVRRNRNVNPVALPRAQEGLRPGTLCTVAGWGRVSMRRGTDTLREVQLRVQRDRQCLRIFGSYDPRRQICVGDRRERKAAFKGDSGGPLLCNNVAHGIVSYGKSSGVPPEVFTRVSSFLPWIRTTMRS
# CatL block = blocks human cathepsin L protease activity; inhibition, %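 (tested at 10 µM)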; P07711; purified cathepsin L, fluorogenic substrate, fluorescence; 58,000 tested, 0.17% active; in the data active means inhibition above about 45%;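 further: 0% = enzyme with no compound and 100% = no enzyme blank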
# CatS inh = human cathepsin S inhibition; P25774; recombinant cathepsin S, AMC dipeptide fluorescence, pooled mixtures; inhibition, %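 (tested at 5 µM per compound within 10-compound mixtures)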; 62,000 tested, 0.06% active; in the data active means inhibition above about 32%, passing the limit was not always enough; inconclusive means no clear call, values can overlap the other calls;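 further: 0% = enzyme without compound and 100% = blank without enzyme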
# Target sequence (P25774 115-331 limits assumed): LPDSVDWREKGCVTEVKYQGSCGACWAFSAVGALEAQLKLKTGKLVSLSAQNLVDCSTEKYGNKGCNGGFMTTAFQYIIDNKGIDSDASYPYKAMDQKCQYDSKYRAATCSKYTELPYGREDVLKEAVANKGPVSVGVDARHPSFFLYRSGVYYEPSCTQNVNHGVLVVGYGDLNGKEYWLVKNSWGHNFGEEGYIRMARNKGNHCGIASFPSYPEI
# Active calls of the source: *; ? = inconclusive; . = not tested or not shown. In the library only some 0.58% were active in any assay of this set; here they are far more common.
SMILES,CatB mixtures,CatB block,C1s inh,CatG inh,CatL block,CatS inh
COc1cc(OC)cc(C(=O)Nc2ncc3c(n2)CC(C)CC3=O)c1 (configuration not stated),5,4,22*,17,-1,11
Cc1ccc(-n2cc(C(C)(C)C)[nH]c2=S)cc1,0,3,-7,-2,6,-2
Cc1sc2nc(-c3ccco3)oc(=O)c2c1C,7,0,32*,11,6,2
O=C1CC(c2ccco2)Cc2nc(N3CCc4ccccc4C3)ncc21 (configuration not stated),4,21*,6,9,14,-6
CCn1c(=O)c(C(C)=O)nc2ccccc21,4,-4,22*,15,2,0
COc1ccc(-c2nc(N3CCOCC3)nc3nn4c(C)c(CCC(=O)O)c(C)nc4c23)cc1,-1,3,-51,4,-35,-5
Cc1nn(-c2ccccc2)c(OC(=O)c2cccs2)c1S(=O)(=O)c1ccccc1,-5,0,-24,-1,12,8
O=C(CC(c1ccccc1)c1ccco1)N1CCOCC1 (configuration not stated),7,8,-74,-11,18,59*
CCOc1nc(C#N)nc(N2CCCCC2)n1,11,15,-3,-4,59*,37*
Cc1cccc(NC(=O)CCn2nc(C)cc2C)c1,-4,2,3,0,59*,1
COc1ccc(C(=O)n2ccc(C)n2)cc1Br,-2,2,20,21*,.,8
COc1ccccc1C(=O)n1nc(-c2ccco2)nc1N,1,0,-5,13,8,10
COc1ccc(C(=O)n2nc(C)cc2C)cc1Br,0,-1,-11,-4,-1,-5
CCCCOc1ccccc1NC(=O)Cn1c(-c2nonc2N)nc2ccccc21,-3,54*,-163,-14,60*,-7
COC(=O)C1=C(NC(=O)c2ccc(C)c(C)c2)CCS1,-1,1,-60,-2,6,-5
Cc1cc(NC(=O)c2cccc(S(=O)(=O)N3CCCCCC3)c2)n(-c2ccccn2)n1,-2,0,43*,42,-4,-4
CCn1c(C)nc2cc(C(=O)OCCC(F)(F)F)ccc21,-2,3,-40,1,2,8
CCc1nc2ccccc2n(CC)c1=O,-5,3,-23,0,7,5
CCn1c(SCC(=O)c2c(N)n(C)c(=O)n(C)c2=O)nc2sc(C)c(C)c2c1=O,30,-1,33*,5,17,16
CC(C)(C)OC(=O)N1CCN(c2ccc(NC(=O)c3cc4ccccc4oc3=O)cc2)CC1,5,1,-13,2,7,32
C=CC(=C)CC(NC)c1ccccc1 (configuration not stated),-1,3,4,5,53*,-5
O=C(C(Cc1ccccc1)N1C(=O)C2C3C=CC(C3)C2C1=O)N1CCCCCC1 (configuration not stated),-2,1,35,-5,-14,-5
COc1ccc2c(c1)CCc1c(C(=O)Nc3ccn(Cc4ccc(C)cc4)n3)noc1-2,2,1,11,94*,-4,-2
COc1cccc(C2C3=C(CCCC3=O)Nc3nc4ccccc4n32)c1OC (configuration not stated),-3,3,-62,-18,-47,1
COc1cc(OC)cc(-c2nnc(SCc3c(F)cccc3Cl)o2)c1,-2,1,-1,0,.,1
SMILES,CatB mixtures,CatB block,C1s inh,CatG inh,CatL block,CatS inh
CCN1CCc2c(sc(N)c2C#N)C1,-1,-5,-48,-6,-19,-10
COc1ccc(S(=O)(=O)Nc2nnc(C(C)(C)C)s2)cc1,-4,-3,2,4,.,1
Cc1cc(C)c2cc(CN(CC3CCCO3)C(=O)NC3CCCCC3)c(=O)[nH]c2c1 (configuration not stated),-3,-3,1,2,-2,-9
C1CCC2(CC1)C1=C(CCCC1)Nc1nnnn12,0,2,3,7,0,1
O=C(NCCN1CCOCC1)c1ccc(-c2ccccc2)cc1,-2,1,-24,5,-4,-5
CCOc1ccc2nc(NC(=O)CN3CCC(n4nnc5cc(F)ccc54)CC3)sc2c1,-2,5,-29,-6,1,0
CCOC(=O)c1cc2c(=O)n3cccc(C)c3nc2n(CCc2ccccc2)c1=N,-2,-1,-55,-9,-29,11
CCCCc1[nH]nc2c1C1(C(=O)N(CC)c3ccccc31)C(C#N)=C(N)O2 (configuration not stated),-3,25*,-28,6,8,1
Cc1nccn1-c1cc(C(C)C)c(C#N)c2nc3ccccc3n12,.,-2,.,.,-5,.
Cc1ccc(C2NC(=O)c3c(sc4c3CCN(C)C4)N2)s1 (configuration not stated),0,2,8,7,55*,-3
O=c1oc(-c2ccco2)nc2ccccc12,-8,3,48*,74*,0,-1
COc1ccc(NC(=O)c2cc(-c3ccccc3OC)on2)cc1,38,-8,23,18,-5,-14
Cc1nn(Cc2ccc(Cl)c(Cl)c2)c(C)c1NC(=O)c1cc(-c2ccc3c(c2)OCO3)on1,-3,0,-25,40*,13,3
O=C(NCc1ccco1)C(Cc1ccccc1)N1C(=O)C2C3C=CC(C3)C2C1=O (configuration not stated),0,5,-4,8,54*,12
COc1cc(NC(=O)c2csc3c2CCCC3)ncn1,2,4,38,34*,-9,-2
COc1ccc(CNc2nc(-c3cccnc3)nn2C(=O)c2ccco2)cc1,-7,1,0,12,-6,-2
CSc1cccc(-n2cc(-c3ccc4c(c3)OCO4)[nH]c2=O)c1,0,-2,1,10,11,4
CC(C)OCCCNc1ncnc2c1[nH]c1ccccc12,3,-8,-2,-1,-15,-2
CCOC(=O)N1CCC(NC(=O)CSc2cc(=O)n(C)c3ccc(Cl)cc23)CC1,3,0,12,11,-2,0
COc1ccc(Cl)c(Cn2c(NCCCO)nc3c2c(=O)n(C)c(=O)n3C)c1,1,1,-28,2,57*,5
Nc1nonc1-c1noc(N2CCCCC2)n1,6,24*,2,5,36,0
COC(=O)c1ccc(NC(=O)c2ccc(CN3CCOCC3)cc2)cc1,1,1,-29,-29,84*,6
COc1nc(N2CCCC2)nc(-n2cc(-c3ccccc3)nn2)n1,4,-5,3,-1,1,-5
Cn1c(C(=O)NC2CCCC2)cc2c(=O)n(C)c3ccccc3c21,3,-6,1,-3,0,2
CCOC(=O)Cc1csc(NC(=O)COc2ccc(N(C)S(=O)(=O)c3cccs3)cc2)n1,2,0,12,12,18,6

# Compound activity: PubChem, PCMD
